# Source: PubChem
# VDR inhibitor = Inhibitors of the vitamin D receptor (VDR): qHTS | VDR-SRC2-3 peptide fluorescence polarization, 2 h | Vitamin D3 receptor (Homo sapiens), P11473 | hit rate 0.93% among 400,000 | Potency, µM, for inactives: max response, negative = inhibition, hits mostly inhibitors
# Target sequence (P11473 whole entry, looked up): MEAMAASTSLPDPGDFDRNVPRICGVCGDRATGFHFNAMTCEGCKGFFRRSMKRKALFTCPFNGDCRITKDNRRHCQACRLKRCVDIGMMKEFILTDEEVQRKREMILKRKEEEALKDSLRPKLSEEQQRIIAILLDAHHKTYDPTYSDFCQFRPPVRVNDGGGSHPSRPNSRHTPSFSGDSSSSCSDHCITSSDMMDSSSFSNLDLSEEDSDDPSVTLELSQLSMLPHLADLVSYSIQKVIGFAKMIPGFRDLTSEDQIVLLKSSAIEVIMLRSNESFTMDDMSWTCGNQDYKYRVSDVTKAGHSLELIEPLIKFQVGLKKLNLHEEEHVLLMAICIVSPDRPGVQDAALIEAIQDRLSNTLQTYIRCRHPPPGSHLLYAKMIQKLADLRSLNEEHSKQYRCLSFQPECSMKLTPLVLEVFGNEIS
#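 Inhibition of the VDR/SRC2-3 peptide interaction is quantified by fluorescence polarization. Compounds (23 nl, pintool) incubate with the reagents for 2 hours at ambient room temperature.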
# GCN5L2 inh = qHTS Assay for Inhibitors of GCN5L2 | Histone acetyltransferase KAT2A (Homo sapiens), Q92830 | GCN5L2 HAT assay, ThioGlo1 CoA-SH fluorescence | Potency, µM (titrated, usually from 58.9 µM), for the others: at the highest dose activity change, negative = inhibition, hits mostly inhibitors | hit rate 0.21% among 390,000 | AID 504327, 2011
#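 Compounds, pin-transferred from DMSO stocks, meet 20nM GCN5L2 for 15 min before the reaction begins with H3(1-25) peptide (75uM) and acetyl-CoA (70uM). Thiol-reactive ThioGlo1 reports CoA release over 20 min at room temperature.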
# TrxR1 inh = qHTS Assay for Inhibitors of Mammalian Selenoprotein Thioredoxin Reductase 1 (TrxR1): qHTS. Thioredoxin reductase 1, cytoplasmic (Rattus norvegicus), O89049. recombinant rTrxR1, NADPH fluorescence consumption, selenite substrate. Potency, µM (series often up to 114 µM), inactives show at the top dose activity change, negative = inhibition, usual class: inhibitors. hit rate 1% among 390,000. AID 588453, 2011; further: nearly all actives have a fitted effect of over 65% in size
#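 Rat TrxR1 (90 nM in the dispensed reagent) was pre-reduced with 400 uM NADPH for 5 min at room temperature, then incubated with compound for 15 min. After 400 uM selenite was added, NADPH fluorescence (Ex 340/Em 450 nm) was followed for 8 min.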
# TrxR1 substrate = qHTS Assay for Substrates of Mammalian Selenoprotein Thioredoxin Reductase 1 (TrxR1): qHTS; purified TrxR1 substrate turnover, NADPH consumption readout; Potency, µM (highest dose often 114 µM), inactives show at the top dose activity change, negative = substrate turnover; hit rate 0.01% among 390,000; AID 588456, 2011; further: nearly all actives have a fitted effect of over 50% in size
#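 Rat TrxR1, dispensed at 90 nM, was prereduced with 400 uM NADPH (final) for 5 min at ~22 deg C, then incubated with compound 15 min before 400 uM selenite. A first-read NADPH fluorescence drop versus no-compound background flagged substrates.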
# The depositor's hits bear a star; ? = inconclusive; / = no result given; [ ] = remark or other dose. Compounds with a hit are over-represented: about 1.8% of the library has one in this group of screens. The call rests on the fitted dose curve; in most records, active means well fitted curve in the direction sought with a large enough effect; inconclusive means small, poorly fitted or top-dose-only effect, or another doubt; inactive means no such curve, though single readings can be large; an effect the other way counts as inactive or inconclusive. On the % scale 0 is the no-effect control and ±100 the full control effect; potency means the concentration at half of the fitted maximal effect.
SMILES,VDR inhibitor,GCN5L2 inh,TrxR1 inh,TrxR1 substrate
COc1ccc(NC(=O)c2sc3nc(C)c(C(=O)Nc4ccc(C)cc4C)c(-c4cccs4)c3c2N)cc1,-2%,-5%,?,-15%
COc1cc(/C=C(\C#N)c2nc3ccccc3n2C)cc(OC)c1OC,-11%,-5%,-15%,-8%
Nc1cccc(-n2nnnc2CN2CCOCC2)c1,45µM*,8%,5%,1%
C=CC1=C(C)C2=Cc3c(C=C)c(C)c4[n]3[Sn+2][n]3c(c(C)c(CCC(=O)O)c3=CC3=NC(=C4)C(C)=C3CCC(=O)O)=CC1=N2,35µM*,?,/,/
CC(C)Cc1ccc(C(C)CC2=CCC(CN(C)C)C2=O)cc1 (configuration not stated),?,/,45µM*,-1%
Cc1ccc(CN(C)C(=O)c2ccccc2Oc2ccccc2)o1,?,-7%,11µM*,7%
COc1ccc(-c2ccccc2C2C3C=CCCC3(C)C(=O)N2Cc2ccccc2)cc1 (configuration not stated),79µM*,/,?,-6%
CNc1cccccc1=S,?,?,7.9µM*,-2%
O=C(O)c1c(Cl)c(Cl)c(Cl)c(Cl)c1-c1c2cc(I)c(=O)c(I)c-2oc2c(I)c(O)c(I)cc12,5.6µM*,2µM*,/,/
CCN(CC)C(=O)CSc1nc(-c2ccc(C)cc2)nc2c1Cc1c(CO)cnc(C)c1O2,-4%,1%,20µM*,-5%
COc1cccc(Cn2c(=O)cnc3cnc(Oc4cccc(Cl)c4)nc32)c1,-20%,-1%,/,/
CC(=O)Nc1ccc(C(=O)COC(=O)CCS(=O)(=O)c2ccccc2)cc1,-13%,-1%,5%,-3%
Cc1oc(-c2ccccc2)nc1CS(=O)CC(=O)NC1CCCCCC1 (configuration not stated),-6%,3%,32µM*,-15%
Cc1ccccc1OCCC(=O)Nc1cccc(S(=O)(=O)Nc2ccccc2Cl)c1,-21%,-12%,9%,-4%
CCNc1nc(N2CCCN(C)CC2)nc2cc(OC)c(OC)cc12,/,/,-26%,31%
COc1cc(C(=O)CCN2CCC(c3ccccc3)C2)cc(OC)c1OC (configuration not stated),?,-5%,0.5µM*,-7%
Cc1ccc2c(c1)C(=O)C(=O)N2CC1COc2ccccc2O1 (configuration not stated),71µM*,-6%,24%,3%
COc1cc(/C=C2/C(=N)N3C(=NC2=O)SN=C3S(C)(=O)=O)ccc1OS(=O)(=O)c1ccc(C)cc1,?,?,-17%,-5%
COc1ccccc1NC(=O)c1c(NCc2ccc(C)o2)sc2c1CCCCC2,?,-3%,14µM*,2%[57.1 µM]
CCOCCCNC(=O)C(=O)Nc1c2c(nn1-c1ccc(OC)cc1)CSC2,-3%,-10%,3%[57.1 µM],1%[57.1 µM]
CC(=O)/C=C/n1c(=S)oc2ccccc21,?,-3%,3.2µM*,-3%[57.1 µM]
COc1ccccc1-c1ccc(/C=C2/C=C(C)OC2=O)o1,?,?,?,69%
C[N+]1(CC(=O)c2cccc([N+](=O)[O-])c2)CCOCC1,/,/,19%,7%
CCOC(=O)c1c(NC(C)=O)sc2c1CCC(C=O)=C2Sc1ccccc1,-17%,-4%,1.3µM*,6%
NC(=O)CN1CCN(S(=O)(=O)c2ccc(Cl)cc2)CC1,12%,-3%,35%[57.1 µM],14%[57.1 µM]
SMILES,VDR inhibitor,GCN5L2 inh,TrxR1 inh,TrxR1 substrate
O=C1CNC(=O)/C1=C/c1ccc(Br)cc1,5%,-12%,23%[11.4 µM],-18%[11.4 µM]
COCc1[nH]c(=S)c(C#N)cc1C(=O)OC,?,-19%,14µM*,1%[57.1 µM]
CCOC(=O)C1=C(C)N=c2s/c(=C3/C(=O)Nc4ccccc43)c(=O)n2C1c1ccc(C)cc1 (configuration not stated),-29%,-3%,45µM*,-19%
CCOc1ccc(/C=C/C(=O)c2ccccc2)cc1,?,-8%,0%[2.29 µM],-3%
C#CCN1C(=O)C(O)(CC(=O)/C=C/c2ccco2)c2ccccc21 (configuration not stated),3%,0%,40µM*,-5%
COc1ccc(-c2cc(=O)c3ccccc3o2)cc1OC,-27%,35µM*,/,/
CCOC(=O)C1=C(C)NC(C)=C(C(=O)OCC)C1c1c(F)c(F)c(F)c(F)c1F,-6%,-25%,?,24%[57.1 µM]
COc1cc(-c2nc3sccn3c2Nc2c(C)cccc2C)ccc1O,?,2%,16µM*,-5%
OCCn1c(CSc2nnc(-c3ccco3)n2-c2ccccc2)nc2ccc(Cl)cc21,0%,-15%,20µM*,6%
O=C(Nc1cccc(S(=O)(=O)NC2=NCCCCC2)c1)c1cc(-c2ccco2)nc2ccccc12,11%,?,50µM*,13%
O=C(Cn1nc(-c2cccs2)ccc1=O)Nc1ccc(Br)cc1,-1%,-7%,22%,9%
Fc1ccc(Nc2ccnc(-c3ccc4c(c3)OCO4)n2)cc1,40µM*,28µM*,/,/
Cc1c(C#N)c(NC(=O)CCl)n(Cc2ccc(F)cc2)c1C,-25%,-5%,?,3%
COC(=O)N1C(=O)[C@](CC(C)C)(c2ccccc2)N1C(=O)OC,79µM*,0%,2µM*,-6%
CC1=NN(c2ccc(F)cc2)C(=O)C1C(c1cccc(O)c1)c1c(C)[nH]n(-c2ccc(F)cc2)c1=O (configuration not stated),-13%,-13%,-67%,-6%
COc1ccc(CSc2ccc(-c3nc4ccccn4c3NCc3ccccc3)cc2OC)cc1,2%,-14%,25%[57.1 µM],86%[57.1 µM]
Cc1cccc(NC(=O)COC(=O)c2ccc([N+](=O)[O-])o2)c1C,-11%,0%,?,-3%[57.1 µM]
COc1cc(C2Nc3cccc4cccc(c34)N2)cc(OC)c1O,-15%,-12%,16µM*,11%
CSC(SC)=C(C#N)C(=O)c1ccccc1,?,-3%,18µM*,4%[57.1 µM]
CCOC(=O)c1ccc(-n2c(CCC(=O)O)ccc2-c2cccs2)cc1,?,-17%,?,-6%[57.1 µM]
